Laboratory results reported in PubChem BioAssay (NCI).
This is part of a sample that, as a whole, favours compounds with a hit. Of some 83,000 tested, about 20% had one in any assay.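 Percent growth is the endpoint: 0 to 100 indicates growth inhibition (40 means 60% inhibition), 0 means no net growth, and negative values indicate cell death.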 Calls of active or inactive are those of the source. Rule for the calls: active = growth percent below 10; inactive = the rest.

System: MDA-MB-468 breast
Test: NCI-60 one-dose screen, 48 h (100 = growth as untreated, 0 = no growth, -100 = all killed)
Conditions: 10 µM unless noted

**Q.** With C#C[C@]1(O)CC[C@H]2[C@@H]3CC=C4c5sc(N=C(N)N)nc5CC[C@]4(C)[C@H]3CC[C@@]21C as the compound, how does the growth read?
**A.** -31.7% (active)

**Q.** With CC(C)C1=NOC(=O)C1=Cc1cn(-c2ccccc2)nc1-c1ccc(F)cc1 as the compound, how does the growth read?
**A.** 73.4% (inactive)

**Q.** For O=c1c(-c2nc3ccccc3[nH]2)cc2ccccc2n1Cc1cn(Cc2ccc(N3CCOCC3)cc2)nn1, which growth is on record?
**A.** 64.3% (inactive)

**Q.** How did the growth turn out when O=C(/C=C/C=C/c1ccccc1)c1ccco1 was run?
**A.** 29.3% (inactive)

**Q.** For Clc1ccc(-c2ccc(CNCC3CCNCC3)o2)c(-c2ccccc2)c1, which growth is on record?
**A.** -79.1% (active)

**Q.** CC1=C(C)C(=O)C(Nc2ccc3c(c2)OCCO3)=C(Br)C1=O was tested. Which growth did it give?
**A.** 28.1% (inactive)

**Q.** How did the growth turn out when NS(=O)(=O)c1ccc(-n2nc(-c3ccc(Cl)cc3)ccc2=O)cc1 was run?
**A.** 56.9% (inactive)

**Q.** For Cc1cccc2c1O/C(=C\c1ncc([N+](=O)[O-])n1C)C2=O, which growth is on record?
**A.** -12.6% (active)

**Q.** Which growth does the source give for O=C1/C(=C/c2ccccc2O)N=C2SCCCN12 here?
**A.** 99.2% (inactive)

**Q.** With O=C(O)CCCN1C(=O)/C(=C/c2cn(-c3ccccc3)nc2-c2ccc([N+](=O)[O-])cc2)SC1=S as the compound, how does the growth read?
**A.** 73.5% (inactive)

**Q.** CCCCCCc1cc(N=Nc2ccc(S(=O)(=O)Nc3cc(C)nc(C)n3)cc2)c(O)cc1O was tested. Which growth did it give?
**A.** 102% (inactive)

**Q.** With CC1C(=O)NC2=Nc3ccccc3C(=O)NN21 (stereo not given) as the compound, how does the growth read?
**A.** 93.7% (inactive)

**Q.** How did the growth turn out when NC(=O)c1ccc(N=C(N)N=C(N)N)cc1 was run?
**A.** 84.5% (inactive)

**Q.** For COc1ccc(/C=C/c2nc(Nc3cccc(NC(C)=O)c3)c3ccccc3n2)cc1, which growth is on record?
**A.** 67.1% (inactive)

**Q.** How did the growth turn out when COc1ccc(/C=C2/SC(=O)N(CC(=O)N3CCN(c4cc5c(cc4F)c(=O)c(C(=O)O)cn5C4CC4)CC3)C2=O)cc1 was run?
**A.** 108% (inactive)

**Q.** How did the growth turn out when Cc1n[nH]c(=O)n(/N=C\c2c[nH]c3ccccc23)c1=O was run?
**A.** 106% (inactive)

**Q.** How did the growth turn out when NC(=S)N/N=C(/CCN1CCCC1)CC(C1=C(O)C2=CCCCC2OC1=O)c1ccccc1 (stereo not given) was run?
**A.** 17.9% (inactive)

**Q.** How did the growth turn out when CCCOC(=O)c1nc(N(CC2CCCCC2)C(=O)NC)sc1/N=C/c1ccccc1 was run?
**A.** -18.8% (active)

**Q.** With O=C(Nc1ccccc1Cl)Oc1ccc2ccccc2c1 as the compound, how does the growth read?
**A.** 104% (inactive)

**Q.** For Nc1nc(Cl)c2[nH]cnc2n1, which growth is on record?
**A.** 94.7% (inactive)

**Q.** How did the growth turn out when CC(C)(C)c1ccc(O)c(Cc2cc(C(C)(C)C)ccc2O)c1 was run?
**A.** 119% (inactive)

**Q.** How did the growth turn out when C#CC[C@H](N)C(=O)O was run?
**A.** 101% [20 µM] (inactive)

**Q.** How did the growth turn out when Nc1ccc(F)cc1F was run?
**A.** 92.7% (inactive)

**Q.** With IP(CCCCCCCCCCSc1n(Cc2ccc3ccccc3c2)c(-c2ccccc2)c(-c2ccccc2)[n+]1Cc1ccc2ccccc2c1)(c1ccccc1)(c1ccccc1)c1ccccc1 as the compound, how does the growth read?
**A.** -75.3% (active)

**Q.** Which growth does the source give for COc1cc2c(cc1-c1c(C)noc1C)ncc1nc(CN3CCOCC3)n([C@H](C)COC(F)F)c12 here?
**A.** 29.6% (inactive)

**Q.** How did the growth turn out when COCCn1cc(-c2nc(-c3cc4cccnc4n3C)cs2)c2ccccc21 was run?
**A.** -16.1% (active)

**Q.** With CC1(C)C(N)=Nc2cc(OCCCN3Cc4ccccc4C3)c(OCC3CC3)cc21 as the compound, how does the growth read?
**A.** 47.3% (inactive)

**Q.** Which growth does the source give for O=c1scc(-c2ccc(C(F)(F)F)cc2)s1 here?
**A.** 72.5% (inactive)

**Q.** O=c1c2cc(F)cc(Cl)c2sc2c(NCCCNCCO)nc3ccccc3c12 was tested. Which growth did it give?
**A.** 78.2% (inactive)

**Q.** For CCOC(=O)c1c(C)c2c(n1Cc1ccccc1)CSc1cc(C#N)c(=O)[nH]c1-2, which growth is on record?
**A.** 80.3% [100 µM] (inactive)

**Q.** For COc1cc2c(c(O)c1Cl)C(=O)c1c(O)cc(C[C@H](C)O)cc1[C@H]2[C@H]1c2cc(C[C@H](C)O)cc(O)c2C(=O)c2c1cc(OC)c(Cl)c2O, which growth is on record?
**A.** -14.6% (active)

**Q.** Which growth does the source give for COc1cc(C(=O)O)c(O)c(C(C)(C)C)c1 here?
**A.** 100% (inactive)

**Q.** Which growth does the source give for CC(C)(C)[Si](C)(C)O[C@H]1C(=O)C=CN2CC=C[C@@H]12 here?
**A.** 99.4% [100 µM] (inactive)

**Q.** Which growth does the source give for COc1ccc(/C=C2/C(=O)ON=C2C)cc1 here?
**A.** 103% (inactive)

**Q.** For O=C(c1ccncc1)N1N=C(c2ccc(Cl)cc2)C[C@H]1c1cn(-c2ccccc2)nc1-c1ccccc1, which growth is on record?
**A.** 88.5% (inactive)

**Q.** With CNC(=O)c1cc(Oc2ccc3nc(NC(C)=O)sc3c2)ccn1 as the compound, how does the growth read?
**A.** 100% (inactive)

**Q.** How did the growth turn out when COc1ccc(/C=C2/CCc3cc4ccc(OC)cc4[o+]c32)c(O)c1 was run?
**A.** 97.1% (inactive)

**Q.** How did the growth turn out when COc1cc(C2C3=C(COC3=O)N(CCO)c3cc4c(cc32)OCCO4)cc(OC)c1OC (stereo not given) was run?
**A.** -64.5% (active)

**Q.** How did the growth turn out when O=C1[C@H]2Cc3c([nH]c4ccccc34)[C@@H](c3ccc(Cl)cc3)N2C(=O)CN1C1CCN(Cc2ccccc2)CC1 was run?
**A.** 27.3% (inactive)

**Q.** COc1nccc2cc3c(=O)n4c(cc5ccccc54)c(=O)n3c12 was tested. Which growth did it give?
**A.** 89.4% (inactive)
